Each structure is given as a SMILES string. Active and inactive are the calls of the source. Rule for the calls: active = hit-call score of the fitted dose curve at least 0.9, where 1 is the maximum; inactive = score below 0.9.

A short description of one assay: UKN2_HCS_IMR90_neural_migration: University of Konstanz (UKN) Leist Lab Neural Crest Cell Migration Assay in human induced IMR90 Pluripotent Stem Cells (UKN2) (AID 2284204). The settings on record: actives raise or lower the signal. The method in brief: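 iPSC-derived IMR90 neural crest cells seeded around stoppers on PLO/laminin/fibronectin; migration started in N2-S medium with EGF/FGF, compounds added after 24 h for 24 h. Migration into cell-free area imaged after calcein-AM/Hoechst staining; bidirectional fit versus DMSO.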
In the case of `CC(=O)OC/N=[N+](\C)[O-]`, the compound was classed as inactive.
For the compound `Brc1cc(Br)c(Oc2cc(Br)c(Br)cc2Br)cc1Br`, the result was inactive.
The same measure, in the same setting: the result for `CC(C)O` reads “inactive”; that for `Cc1ccccc1`, “inactive”; that for `CC(=O)N[C@@H](CC(=O)O)C(=O)O`, “inactive”.
As to `CCCCCC=C(C)C(CC)CCO` (centres undefined), the compound was called inactive.
As usually defined, the AC50 is the concentration at which the activity in the assay is half-maximal. Turning to `BrC1CC(Br)CC(Br)CC(Br)CC(Br)CC(Br)C1` (centres undefined), the AC50 is 5.5 µM (active).
As for `C[C@@H]1CC[C@@H](C(C)(C)O)[C@H](O)C1`, the compound was classed as inactive.
`CC(C)c1nn(C(=O)NC(C)(C)C)c(=O)n1N`: the call was inactive.
For the compound `CCc1ccccc1`, the result was inactive.
In the case of `O.O=S(=O)([O-])[O-].[Mn+2]`, the compound was called inactive.
For the compound `CCCCCC(C)(CC)C(=O)NC` (centres undefined), the compound was classed as inactive.
For the compound `Cc1[nH]n(C)c(=O)c1C(=O)c1ccc(C(F)(F)F)cc1S(C)(=O)=O`, the outcome was inactive.
In the case of `CC(CNC(=S)[S-])NC(=S)[S-].[Zn+2]` (centres undefined), the outcome was inactive.
As to `C[C@@H]1CCO[C@H]2Cn3cc(C(=O)NCc4ccc(F)cc4F)c(=O)c(O)c3C(=O)N12`, the compound was classed as inactive.

A further assay is described as follows: UKN4_HCS_LUHMES_neurite_outgrowth: University of Konstanz (UKN) Leist Lab Neurite Outgrowth Assay in human LUHMES cells (UKN4) (AID 2284206). The settings on record: actives raise or lower the signal. A digest of the protocol:
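2-day-differentiated LUHMES, 24 h cpd exposure, live calcein-AM + H-33342 stain, HCS fluorescence imaging of neurite area; DMSO = baseline, bidirectional fit.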
As for `CC(=O)OC/N=[N+](\C)[O-]`, the AC50 was 721 µM (active).
Turning to `Brc1cc(Br)c(Oc2cc(Br)c(Br)cc2Br)cc1Br`, the compound was called inactive.
As to `Cc1ccccc1`, the result was inactive.
The same measure, in the same setting: under `O.O=S(=O)([O-])[O-].[Mn+2]` stands “inactive”.

Another assay is described as follows: IUF_NPC1b_proliferation_BrdU_72hr: Leibniz Research Institute for Environmental Medicine (IUF) 72-hour Neural Progenitor Cell Bromodeoxyuridine (BrdU) Proliferation Assay (NPC1b) (AID 2284207).
Settings: not given
A digest of the protocol: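 BrdU luminescence ELISA quantified DNA synthesis over the last 16 h of a 72 h exposure, fitted against DMSO. Primary hNPC spheres from gestational week 16-19 cortex grown with EGF/FGF at 37C, pH 7.2-7.6.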
As to `CC(=O)OC/N=[N+](\C)[O-]`, the AC50 was 371 µM (active).
Consider `CCCCOCCOP(=O)(O)OCCOCCCC`, for which the call was inactive.
Take `CC(C)O`: the concentration at half-maximal activity (AC50) is 91.7 µM (active).
Take `F`: the AC50 was 1040 µM (active).
Same read-out and setting: under `CC(=O)N[C@@H](CC(=O)O)C(=O)O` stands 11.7 µM (active).
For `CCCCCC=C(C)C(CC)CCO` (centres undefined), the compound was classed as inactive.
`BrC1CC(Br)CC(Br)CC(Br)CC(Br)CC(Br)C1` (centres undefined): the AC50 is 8.81 µM (active).
As for `C[C@@H]1CC[C@@H](C(C)(C)O)[C@H](O)C1`, the concentration at half-maximal activity (AC50) is 8.23 µM (active).
Turning to `CC(C)c1nn(C(=O)NC(C)(C)C)c(=O)n1N`, the AC50 was 2.01 µM (active).
With `CCc1ccccc1`, the AC50 was 12.7 µM (active).
Take `CN(C)CCCn1cc(C2=C(c3c[nH]c4ccccc34)C(=O)NC2=O)c2ccccc21`: the AC50 is 0.263 µM (active).
On to `CCCCCC(C)(CC)C(=O)NC` (centres undefined), for which the AC50 was 85.3 µM (active).
In the case of `Cc1[nH]n(C)c(=O)c1C(=O)c1ccc(C(F)(F)F)cc1S(C)(=O)=O`, the AC50 is 43.4 µM (active).
Same read-out and setting: under `CC(CNC(=S)[S-])NC(=S)[S-].[Zn+2]` (centres undefined) stands 50 µM (active).
Turning to `C[C@@H]1CCO[C@H]2Cn3cc(C(=O)NCc4ccc(F)cc4F)c(=O)c(O)c3C(=O)N12`, the outcome was inactive.

For the origin of these results see PubChem BioAssay (EPA / NIEHS).
